Measurements from PubChem BioAssay (EPA / NIEHS).
Inconclusive results are not listed. Activity calls are given as the source filed them. Rule for the calls, unless noted: active = hit-call score of the fitted dose curve at least 0.9, where 1 is the maximum; inactive = score below 0.9.

Key:
[1] = ACEA_ER_80hr: ACEA Biosciences xCELLigence Real-Time Cell Analysis on Estrogen Receptor Agonism for Proliferation (AID 2282667; active = hit-call score of the fitted dose curve at least 0.9, where 1 is the maximum); conditions: T47D proliferation, impedance (xCELLigence), 80 h
Procedure, shortened: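 Estrogen-driven proliferation is captured as electrode impedance in T47D cells 80 h after compound addition. Test articles ran at 8 concentrations, 1:4 dilutions from 100 uM final, in two replicate plates.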

[2] = ATG_CRE_CIS: Attagene CIS-FACTORIAL HepG2 Assay for human cAMP Responsive Element (CRE) binding protein 3 (AID 2282926); conditions: HepG2 CRE cis-reporter, Attagene multiplexed mRNA; actives raise or lower the signal
Procedure, shortened: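 Transfected HepG2 were treated for 24 hours, then RNA was extracted and reporter cDNA amplified with sequence-specific primers. Labelled fragments were separated by capillary electrophoresis, and the CRE signal was fitted bidirectionally with DMSO as baseline.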

[3] = biological target: CCAAT/enhancer-binding protein beta (Homo sapiens) (UniProt P17676); assay: ATG_C_EBP_CIS: Attagene CIS-FACTORIAL HepG2 Assay for human CCAAT/Enhancer Binding Protein (C/EBP) beta (AID 2282927); conditions: HepG2 Attagene cis-factorial transcription factor reporter; actives raise or lower the signal
Procedure, shortened: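 RT-PCR/capillary electrophoresis fluorescence of reporter mRNA, 24 h post-dose, in HepG2 cells carrying transfected cis-promoter reporter units. Bidirectional curve fitting against DMSO baseline captures gain or loss of signal.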

[4] = ATG_CMV_CIS: Attagene CIS-FACTORIAL HepG2 Assay for human CMV (Internal Marker) (AID 2282928); conditions: HepG2 CMV promoter reporter, transcription factor profiling; actives raise or lower the signal;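 note: endpoint acts as a background internal control marker rather than a target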
Procedure, shortened: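 After transient transfection of HepG2 with reporter transcription units driven by cis-regulatory promoters, cells receive test chemical for 24 h. Labeled reporter amplicons, digested with HpaI, are sized and quantified by capillary electrophoresis against DMSO.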

[5] = ATG_DR4_LXR_CIS: Attagene CIS-FACTORIAL HepG2 Assay for human Liver X Receptor (LXR), DR4 submotif (AID 2282929); conditions: HepG2 Attagene DR4 cis-reporter, mRNA transcription; actives raise or lower the signal
Procedure, shortened: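 HepG2 cells transiently transfected with cis-promoter-driven multiplexed reporter units (DR4 element) were dosed for 24 h. Reporter mRNA was quantified by RT-PCR, fluorescent primer extension, HpaI digestion and capillary electrophoresis; bidirectional fitting versus DMSO baseline.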

[6] = biological target: Aryl hydrocarbon receptor (Homo sapiens) (UniProt P35869); assay: ATG_Ahr_CIS: Attagene CIS-FACTORIAL HepG2 Assay for human Aryl Hydrocarbon Receptor (Ahr) (AID 2282930); conditions: HepG2 AhR cis-factorial reporter transcription; actives raise or lower the signal
Procedure, shortened: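 HepG2 cells transiently transfected with cis-element-driven multiplexed reporter transcription units; endogenous transcription factor activity measured as reporter mRNA 24 h after dosing. RT-PCR, 6-FAM labelling, HpaI digestion, capillary electrophoresis; bidirectional fitting versus DMSO baseline.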

[7] = ATG_AP_1_CIS: Attagene CIS-FACTORIAL HepG2 Assay for human Activator Protein 1 (AP-1) (AID 2282931); conditions: HepG2 Attagene cis-factorial AP-1 reporter mRNA; actives raise or lower the signal
Procedure, shortened: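 HepG2 cells transiently transfected with cis-element-driven multiplex reporter units; 24 h compound exposure. Reporter mRNA quantified by RT-PCR, FAM-labelled fragments resolved by capillary electrophoresis; bidirectional fit versus DMSO baseline.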

[8] = ATG_AP_2_CIS: Attagene CIS-FACTORIAL HepG2 Assay for human Activator Protein 2 (AP-2) (AID 2282932); conditions: HepG2 AP-2 cis-reporter, Attagene transcription factor profiling; actives raise or lower the signal
Procedure, shortened: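 HepG2 cells were transiently transfected with multiple cis-promoter reporter transcription units and dosed for 24 h. Reporter mRNA was measured by RT-PCR with capillary electrophoresis fluorescence; bidirectional fits relative to DMSO baseline.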

[9] = ATG_BRE_CIS: Attagene CIS-FACTORIAL HepG2 Assay for human Bone Morphogenetic Protein (BMP) Response Element (BRE) (AID 2282933); conditions: HepG2 BMP response element reporter, Attagene transcription factor profiling; actives raise or lower the signal
Procedure, shortened: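 After a 24 h chemical treatment, transiently transfected HepG2 cells were lysed for RNA; reporter transcripts were quantified by fluorescent RT-PCR and capillary electrophoresis, normalised to DMSO.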

[10] = biological target: Retinoic acid receptor alpha (Homo sapiens) (UniProt P10276); assay: ATG_DR5_RAR_CIS: Attagene CIS-FACTORIAL HepG2 Assay for human Retinoic Acid Receptor Alpha (RARE), DR5 submotif (AID 2282934); conditions: HepG2 Attagene cis-factorial RARE DR5 reporter, mRNA; actives raise or lower the signal;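 for AC50: reporter responds to endogenous RAR alpha beta and gamma in HepG2 not RARA alone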
Procedure, shortened: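 HepG2 cells transiently transfected with multiplexed reporter units under cis (DR5 RARE) promoters, so endogenous transcription factor activity is measured. After 24 h compound exposure, reporter mRNA is quantified by RT-PCR with fluorescent labelling and capillary electrophoresis; bidirectional fitting versus DMSO.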

[11] = biological target: Transcription factor E2F1 (Homo sapiens) (UniProt Q01094); assay: ATG_E2F_CIS: Attagene CIS-FACTORIAL HepG2 Assay for human E2F Transcription Factor 1 (AID 2282935); conditions: HepG2 Attagene cis-reporter, E2F reporter RNA transcripts; actives raise or lower the signal
Procedure, shortened: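 HepG2 cells transiently transfected with multiplexed cis-element reporter units, dosed for 24 h. Reporter mRNA measured by RT-PCR, 6-FAM primer-extension labeling, HpaI digestion and capillary electrophoresis; bidirectional fit versus DMSO baseline.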

[12] = ATG_E_Box_CIS: Attagene CIS-FACTORIAL HepG2 Assay for human Enhancer Box (E-box) (AID 2282936); conditions: HepG2 E-box cis-reporter transcription, actives raise or lower the signal
Procedure, shortened: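 HepG2 cells transiently transfected with multiplexed cis-element reporter units sensing endogenous transcription factor activity; 24 h compound exposure. Reporter mRNA measured by RT-PCR, 6-FAM primer extension, HpaI digestion and capillary electrophoresis; bidirectional fit versus DMSO.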

[13] = ATG_M_61_CIS: Attagene CIS-FACTORIAL HepG2 Assay for M61 Transcription Factor (Internal Marker) (AID 2282937); conditions: HepG2 Attagene CIS-FACTORIAL M61 internal marker reporter; actives raise or lower the signal
Procedure, shortened: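 HepG2 cells transiently transfected with cis-element-driven multiple reporter transcription units, dosed for 24 h. Reporter mRNA measured by RT-PCR, 6-FAM primer-extension labelling, HpaI digestion and capillary electrophoresis; bidirectional fit versus DMSO baseline.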

[14] = ATG_EGR_CIS: Attagene CIS-FACTORIAL HepG2 Assay for human Early Growth Response 1 (EGR1) (AID 2282938); conditions: HepG2 Attagene CIS-FACTORIAL EGR reporter mRNA; actives raise or lower the signal
Procedure, shortened: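 HepG2 cells transiently transfected with cis-promoter-driven multiplexed reporter transcription units; reporter mRNA measured 24 h after compound dosing by RT-PCR, 6-FAM primer extension, HpaI digestion and capillary electrophoresis. Bidirectional fit versus DMSO baseline.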

[15] = ATG_M_19_CIS: Attagene CIS-FACTORIAL HepG2 Assay for M19 Transcription Factor (Internal Marker) (AID 2282939); conditions: HepG2 Attagene CIS-FACTORIAL M19 internal marker reporter; actives raise or lower the signal
Procedure, shortened: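 In this multiplexed cell assay, transiently transfected HepG2 reporter units report endogenous transcription-factor activity; after 24 hours of treatment, labelled reporter cDNA fragments are quantified by capillary electrophoresis and fitted bidirectionally against DMSO.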

[16] = ATG_ERE_CIS: Attagene CIS-FACTORIAL HepG2 Assay for Estrogen Response Element (ERE) (AID 2282940); conditions: HepG2 ERE cis-reporter, Attagene RNA transcript; actives raise or lower the signal
Procedure, shortened: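 Measuring endogenous transcription factor output, the assay doses transfected HepG2 cells for 24 hours and quantifies reporter transcripts by fluorescent RT-PCR and capillary electrophoresis, with DMSO as baseline.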

[17] = ATG_Ets_CIS: Attagene CIS-FACTORIAL HepG2 Assay for human Erythroblast Transformation Specific (ETS) (AID 2282941); conditions: HepG2 ETS cis-reporter transcription, actives raise or lower the signal
Procedure, shortened: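 Human HepG2 hepatoma cells were transiently transfected with promoter-driven reporter constructs and treated for 24 hours. Reporter transcripts were quantified by RT-PCR with fluorescent primer extension; bidirectional curve fitting used DMSO as reference.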

[18] = biological target: Hepatocyte nuclear factor 3-beta (Homo sapiens) (UniProt Q9Y261); assay: ATG_FoxA2_CIS: Attagene CIS-FACTORIAL HepG2 Assay for human Forkhead box A2 (FOXA2) (AID 2282942); conditions: HepG2 cis-reporter transcription factor activity, 24 h; actives raise or lower the signal
Procedure, shortened: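 HepG2 cells transiently transfected with multiple cis-regulated reporter transcription units, dosed for 24 h. Reporter mRNA measured by RT-PCR, 6-FAM labelling, HpaI digestion and capillary electrophoresis; bidirectional fitting against DMSO baseline.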

[19] = ATG_FoxO_CIS: Attagene CIS-FACTORIAL HepG2 Assay for human Forkhead box O (FoxO) (AID 2282943); conditions: HepG2 Attagene cis-reporter, FoxO element, mRNA; actives raise or lower the signal
Procedure, shortened: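 HepG2 cells transiently transfected with cis-promoter-driven multiple reporter transcription units; 24 h after chemical dosing, reporter mRNA quantified by RT-PCR, fluorescent primer extension, HpaI digestion and capillary electrophoresis. Bidirectional fitting versus DMSO baseline.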

[20] = ATG_GATA_CIS: Attagene CIS-FACTORIAL HepG2 Assay for human GATA Binding Protein (AID 2282944); conditions: HepG2 GATA cis-element reporter, Attagene multiplex mRNA; actives raise or lower the signal
Procedure, shortened: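 Measures endogenous transcription factor-driven reporter mRNA in HepG2 cells transiently carrying cis-regulated constructs. 24 h dosing; RNA via oligo(dT) reverse transcription, PCR, HpaI digestion, capillary electrophoresis; fitted relative to DMSO.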

Measured: AC50

Chain of Aryl hydrocarbon receptor (Homo sapiens) (P35869 whole entry, looked up): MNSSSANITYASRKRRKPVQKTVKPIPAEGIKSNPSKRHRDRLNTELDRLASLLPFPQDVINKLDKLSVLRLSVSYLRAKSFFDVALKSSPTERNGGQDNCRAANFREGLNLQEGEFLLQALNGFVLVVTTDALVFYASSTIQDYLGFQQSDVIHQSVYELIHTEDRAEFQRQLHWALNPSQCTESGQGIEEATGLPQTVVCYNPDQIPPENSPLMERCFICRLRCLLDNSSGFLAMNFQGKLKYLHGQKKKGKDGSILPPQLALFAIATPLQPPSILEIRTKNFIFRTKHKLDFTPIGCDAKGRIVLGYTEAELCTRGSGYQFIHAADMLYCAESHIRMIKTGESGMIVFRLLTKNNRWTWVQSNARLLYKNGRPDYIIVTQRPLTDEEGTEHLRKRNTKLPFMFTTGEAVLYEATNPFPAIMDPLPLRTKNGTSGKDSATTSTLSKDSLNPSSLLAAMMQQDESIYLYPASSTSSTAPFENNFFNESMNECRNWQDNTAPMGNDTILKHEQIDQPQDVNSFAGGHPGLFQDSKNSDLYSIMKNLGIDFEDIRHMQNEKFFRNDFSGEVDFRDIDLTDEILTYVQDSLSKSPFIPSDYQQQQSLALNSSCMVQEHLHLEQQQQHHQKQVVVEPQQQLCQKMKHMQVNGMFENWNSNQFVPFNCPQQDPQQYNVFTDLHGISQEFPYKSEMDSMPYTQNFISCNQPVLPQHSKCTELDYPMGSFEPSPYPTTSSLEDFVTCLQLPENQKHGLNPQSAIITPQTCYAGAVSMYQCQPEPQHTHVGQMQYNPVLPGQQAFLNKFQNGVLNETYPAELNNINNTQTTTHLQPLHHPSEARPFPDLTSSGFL
Chain of Hepatocyte nuclear factor 3-beta (Homo sapiens) (Q9Y261 whole entry, looked up): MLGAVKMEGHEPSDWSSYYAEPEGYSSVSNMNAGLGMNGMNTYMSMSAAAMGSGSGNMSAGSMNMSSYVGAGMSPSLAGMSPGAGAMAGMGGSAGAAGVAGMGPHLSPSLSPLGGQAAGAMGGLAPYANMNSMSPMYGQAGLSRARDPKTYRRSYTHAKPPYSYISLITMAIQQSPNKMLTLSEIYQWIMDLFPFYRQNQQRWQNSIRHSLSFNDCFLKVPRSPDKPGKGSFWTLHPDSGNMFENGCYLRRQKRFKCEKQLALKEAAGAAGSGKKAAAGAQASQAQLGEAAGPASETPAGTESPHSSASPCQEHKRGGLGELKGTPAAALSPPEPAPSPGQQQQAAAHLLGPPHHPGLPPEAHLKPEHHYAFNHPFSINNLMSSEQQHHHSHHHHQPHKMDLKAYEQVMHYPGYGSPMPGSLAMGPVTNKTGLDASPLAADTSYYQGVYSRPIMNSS
Chain of Retinoic acid receptor alpha (Homo sapiens) (P10276 whole entry, looked up): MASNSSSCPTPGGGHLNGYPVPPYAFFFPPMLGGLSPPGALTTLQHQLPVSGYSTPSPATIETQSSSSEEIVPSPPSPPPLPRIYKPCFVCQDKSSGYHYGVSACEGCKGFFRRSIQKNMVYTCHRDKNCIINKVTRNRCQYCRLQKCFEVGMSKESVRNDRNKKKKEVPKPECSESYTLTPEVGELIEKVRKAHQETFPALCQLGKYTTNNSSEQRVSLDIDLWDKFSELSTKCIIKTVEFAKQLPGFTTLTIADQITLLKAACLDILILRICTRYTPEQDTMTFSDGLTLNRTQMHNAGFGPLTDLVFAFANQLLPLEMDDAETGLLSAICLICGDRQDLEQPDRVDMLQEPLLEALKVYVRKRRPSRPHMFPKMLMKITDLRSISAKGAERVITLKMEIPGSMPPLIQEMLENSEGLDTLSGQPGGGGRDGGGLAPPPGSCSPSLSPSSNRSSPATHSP
Chain of CCAAT/enhancer-binding protein beta (Homo sapiens) (P17676 whole entry, looked up): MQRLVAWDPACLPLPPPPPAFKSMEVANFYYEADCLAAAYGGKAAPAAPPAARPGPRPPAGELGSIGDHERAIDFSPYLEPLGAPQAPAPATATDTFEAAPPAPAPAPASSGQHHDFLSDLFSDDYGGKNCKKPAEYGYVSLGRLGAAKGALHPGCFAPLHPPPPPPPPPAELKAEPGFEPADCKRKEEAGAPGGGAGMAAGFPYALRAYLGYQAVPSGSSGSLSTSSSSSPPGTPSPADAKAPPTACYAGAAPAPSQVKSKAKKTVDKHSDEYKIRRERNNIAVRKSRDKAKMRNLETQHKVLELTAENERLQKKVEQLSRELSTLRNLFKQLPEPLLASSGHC
Chain of Transcription factor E2F1 (Homo sapiens) (Q01094 whole entry, looked up): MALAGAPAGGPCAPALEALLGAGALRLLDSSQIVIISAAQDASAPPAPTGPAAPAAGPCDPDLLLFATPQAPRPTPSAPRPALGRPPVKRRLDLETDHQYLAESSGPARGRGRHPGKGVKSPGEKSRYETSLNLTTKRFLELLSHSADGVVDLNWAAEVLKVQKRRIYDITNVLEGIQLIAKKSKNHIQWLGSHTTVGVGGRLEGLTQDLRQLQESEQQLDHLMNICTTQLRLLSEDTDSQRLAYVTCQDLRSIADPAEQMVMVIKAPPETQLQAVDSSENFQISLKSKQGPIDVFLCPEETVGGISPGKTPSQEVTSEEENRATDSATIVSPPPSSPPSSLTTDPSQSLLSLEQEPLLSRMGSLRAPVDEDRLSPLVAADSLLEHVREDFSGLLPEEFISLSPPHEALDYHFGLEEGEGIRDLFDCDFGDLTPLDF

C[C@]12CC[C@H]3C(=CCc4cc(O)ccc43)[C@@H]1CCC2=O
inactive: [2] | [3] | [4] | [5] | [6] | [7] | [8] | [9] | [10] | [11] | [12] | [13] | [14] | [15] | [17] | [18] | [19] | [20]
active: [1] 0.00143 µM | [16] 0.0626 µM

F[Si-2](F)(F)(F)(F)F
inactive: [1] | [2] | [3] | [4] | [5] | [6] | [7] | [8] | [9] | [10] | [11] | [12] | [13] | [14] | [15] | [16] | [17] | [18] | [19] | [20]

CCCCOC(=O)[C@H](C)O
inactive: [1] | [2] | [3] | [4] | [5] | [6] | [7] | [8] | [9] | [10] | [11] | [12] | [13] | [15] | [16] | [17] | [18] | [19] | [20]

O=C(O)C(F)(F)OC(F)(F)C(F)(F)OC(F)(F)C(F)(F)OC(F)(F)F
inactive: [2] | [3] | [5] | [6] | [8] | [9] | [10] | [11] | [12] | [13] | [15] | [16] | [17] | [18] | [19] | [20]
active: [1] 13.2 µM | [4] 66.5 µM | [7] 66.5 µM

O=C(F)C1(F)C(F)(F)C(F)(F)C(F)(F)C(F)(F)C1(F)F
inactive: [1] | [2] | [3] | [4] | [5] | [6] | [7] | [8] | [9] | [10] | [11] | [12] | [13] | [15] | [16] | [17] | [18] | [19] | [20]

CC(C)(C)c1cc(Cc2cc(C(C)(C)C)c(O)c(C(C)(C)C)c2)cc(C(C)(C)C)c1O
inactive: [1] | [2] | [3] | [4] | [5] | [6] | [7] | [8] | [9] | [10] | [11] | [12] | [13] | [15] | [16] | [17] | [19] | [20]

CCc1cc(Cc2cc(CC)c(N)c(CC)c2)cc(CC)c1N
active: [2] 33.4 µM | [4] 6.64 µM | [5] 24.2 µM | [7] 23.6 µM | [10] 2.96 µM | [11] 54.4 µM | [12] 9.07 µM | [18] 33.4 µM | [19] 58.8 µM
inactive: [1] | [3] | [6] | [8] | [9] | [13] | [14] | [15] | [16] | [17] | [20]
